Reference: PubChem BioAssay
The source made the active and inactive calls. Unless noted, how the calls were made is not given here.

Experiments:
[1] = test system: Wnt5a (protein binding on small-molecule microarray); assay: Wnt5a binders on small-molecule microarray, primary screen, biophysical, 635/667 nm fluorescence (AID 1142); details: 635 nm fluorescence, higher = more signal;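 further: fluorescence read at 667 nm with signal to noise per printed feature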
[2] = cell viability in Huh7 cells, primary screen, cytotoxicity control for HCV replication inhibitor project, CellTiter-Glo luminescence, basal, 48 h (AID 1143); details: Huh7 HCV replicon, higher = more signal, called active from +8 up or from −8 down;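 further: Huh7 hepatoma cells carrying a hepatitis C replication reporter with no stimulus; test concentration not given here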
[3] = P. aeruginosa biofilm formation inhibitors, primary screen, PAO1 strain, BacTiter-Glo luminescence, LB-PBS (AID 1144); details: 12 h, higher = more signal
[4] = CREB reporter modulators without forskolin, primary screen, cell-based, PC12, CRE-LacZ reporter, unstimulated (AID 1145); details: no forskolin, luminescence, 4.5 h, higher = more signal, called active from +8 up or from −8 down
[5] = CREB reporter modulators under forskolin, primary screen, cell-based, PC12, CRE-LacZ reporter, forskolin-stimulated (AID 1146); details: luminescence, 4.5 h, higher = more signal, called active from +8 up or from −8 down;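 further: PC12 cells with 6xCRE LacZ reporter stimulated by forskolin 10 µM; beta-galactosidase reporter signal reflecting CREB driven transcription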
[6] = target: Streptavidin (Streptomyces avidinii) (UniProt P22629); assay: streptavidin binders on small-molecule microarray, primary screen, artefact control for SMM compound annotation, biophysical, 635/667 nm fluorescence (AID 1147); details: streptavidin binding, higher = more signal;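 further: signal reflects streptavidin binding to arrayed compounds as a control protein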
[7] = small-molecule binders of probe aInhba, primary screen, biochemical, small-molecule microarray, 635/667 nm fluorescence (AID 1148); details: higher = more signal;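 further: score merges 667nm spot fluorescence with signal-to-noise for antibody binding to printed compounds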
Torsin-1A (Homo sapiens) [8] = target: Torsin-1A (Homo sapiens) (UniProt O14656); assay: torsin A binders from cell lysate, primary screen, small-molecule microarray, wild-type, 635/667 nm (AID 1149); details: COS7 hTOR1A-WT lysate, 635 nm fluorescence, higher = more signal
Torsin-1A (Homo sapiens) [9] = target: Torsin-1A (Homo sapiens) (UniProt O14656); assay: small-molecule binders of mutant TOR1A in lysate, primary screen, cell lysate, small-molecule microarray, COS7 lysate, 635/667 nm fluorescence (AID 1150); details: COS7 hTOR1A mutant lysate, 635 nm fluorescence, higher = more signal;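 further: score pools 667 nm emission and signal to noise measuring lysate protein binding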
[10] = test system: Sonic hedgehog protein (Shh); assay: small-molecule binders of Shh protein, primary screen, biochemical, small-molecule microarray, 635/667 nm fluorescence (AID 1151); details: small-molecule microarray binding, 635 nm fluorescence; higher = more signal;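 further: Shh protein binding to compounds spotted on small-molecule microarray slides; score combines spot fluorescence intensity with signal-to-noise across triplicate slides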

Sequence of Streptavidin (Streptomyces avidinii) (P22629 whole entry, looked up): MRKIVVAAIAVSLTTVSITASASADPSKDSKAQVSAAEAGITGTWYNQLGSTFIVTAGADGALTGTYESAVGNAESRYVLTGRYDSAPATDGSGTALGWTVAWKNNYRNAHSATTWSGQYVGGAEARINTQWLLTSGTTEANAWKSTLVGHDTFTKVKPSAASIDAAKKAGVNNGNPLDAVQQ
Sequence of Torsin-1A (Homo sapiens) (O14656 whole entry, looked up): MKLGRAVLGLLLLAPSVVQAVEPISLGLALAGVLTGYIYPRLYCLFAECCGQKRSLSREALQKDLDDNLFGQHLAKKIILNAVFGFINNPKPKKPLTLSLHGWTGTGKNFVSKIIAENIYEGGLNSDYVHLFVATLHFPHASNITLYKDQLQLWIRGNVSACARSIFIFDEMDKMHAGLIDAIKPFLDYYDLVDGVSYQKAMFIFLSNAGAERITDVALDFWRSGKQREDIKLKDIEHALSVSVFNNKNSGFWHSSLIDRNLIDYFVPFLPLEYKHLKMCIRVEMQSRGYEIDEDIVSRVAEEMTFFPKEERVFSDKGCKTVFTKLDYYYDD

Compound	composite z-score [1]	z-score [2]	z-score [3]	z-score [4]	z-score [5]	composite z-score [6]	composite z-score [7]	composite z-score (Torsin-1A (Homo sapiens) [8])	composite z-score (Torsin-1A (Homo sapiens) [9])	composite z-score [10]
COC(=O)[C@@H]1CC[C@H](C)[C@@H](c2ccc(C)cc2)N1C(=O)c1ccc(C=NO[C@H](C)c2cn([C@@H]3COC[C@H]3O)nn2)cc1	0.177	-0.228 (inactive)	0.068 (inactive)	2.34 (inactive)	-0.377 (inactive)	-0.243	0.0001	0.28	0.603	0.749
CC(=O)OC[C@H]1OC(ON=CC[C@@H]2C=C[C@H](OC(C)=O)[C@@H](COC(C)=O)O2)[C@H](OC(C)=O)[C@@H](OC(C)=O)[C@@H]1OC(C)=O (stereo not given in full)	0.066	-0.697 (inactive)	-0.133 (inactive)	0.327 (inactive)	0.915 (inactive)	0.559	-0.126	0.37	0.877	-0.499
CO[C@H]1COC(=O)CCC[C@@H](C)[C@H](OC)COC(=O)[C@@H](C)NC(=O)CC=C[C@@H]1C	-0.183	-2.74 (inactive)	-0.231 (inactive)	-0.58 (inactive)	-0.041 (inactive)	-0.429	-0.152	2.63	1.5	2.1
CC(CCN1CCc2nc(-c3ccccc3)c(-c3ccccc3)cc2C1)=NOC[C@@H](O)[C@H]1O[C@@H]2OC(C)(C)O[C@@H]2[C@H]1O	0.19	-0.875 (inactive)	0.306 (inactive)	2.25 (inactive)	-0.311 (inactive)	0.687	-0.0589	0.648	0.587	1.09
O=C1[C@H]2[C@H]3[C@H](O)[C@H](O)CC(=NOC[C@@H](O)COCc4ccco4)[C@H]3CC[C@H]2C(=O)N1C[C@@H]1CCCO1	0.228	0.208 (inactive)	-0.136 (inactive)	0.424 (inactive)	0.261 (inactive)	-0.0239	-0.111	3.31	2.75	0.793
CCOC(=O)NN=C1C[C@@H](O)[C@@H](O)[C@@H]2[C@@H]3C(=O)N(Cc4ccccc4)C(=O)[C@@H]3CC[C@H]12	-0.0307	-0.239 (inactive)	-0.704 (inactive)	-0.837 (inactive)	-0.175 (inactive)	1.09	-0.214	0.0722	1.36	-0.171
C[n+]1ccc(-c2ccc(CO)cc2)cc1	-0.0113	0.0559 (inactive)	0.466 (inactive)	0.919 (inactive)	0.723 (inactive)	2.72	-0.0209	0.565	1.67	2.14
COC(=O)NCC=Cc1nc(CCCO)co1	0.134	-0.068 (inactive)	0.633 (inactive)	0.286 (inactive)	-0.0562 (inactive)	0.362	-0.353	0.519	0.802	0.883
CCN1C(=O)[C@H]2[C@H]3[C@H](O)[C@H](O)CC(=NOCC(C)C)[C@@H]3CC[C@H]2C1=O	-0.111	-0.101 (inactive)	0.258 (inactive)	-0.929 (inactive)	-0.2 (inactive)	0.017	0.038	0.729	0.634	1.31
Cc1cc2c(nc1C)CCCCN2CC(C)ON=C1[C@H]2CCn3c(=O)n(-c4ccccc4)c(=O)n3[C@H]2[C@H](O)[C@@H]2O[C@H]12 (stereo not given in full)	0.384	-0.299 (inactive)	0.888 (inactive)	-1.21 (inactive)	-0.379 (inactive)	-0.251	-0.125	-0.0459	-0.136	0.829
C#CCCCON=C1C[C@@H](O)[C@@H](O)[C@@H]2[C@@H]3C(=O)N(CCC(=O)OCC)C(=O)[C@@H]3CC[C@H]12	0.104	-1.42 (inactive)	1.11 (inactive)	-0.295 (inactive)	0.783 (inactive)	0.873	-0.0736	0.0183	0.36	1.65
